Test results reported in PubChem BioAssay AID1159580 (chemical genetic matrix, 2015).
Among all 5,500 compounds or so, about 2,000 (36%) were called active. Inconclusive results (about 18%) are left out. Cut-off read from the data, not from the text of the source: active = normalized growth mostly below about 0.91 (no sharp cut-off); inconclusive = no clear call, values can overlap the other calls; inactive = mostly above about 0.92. The list shows a part of the results.

Test: chemical genetic growth profiling, strain panel (AID 1159580);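 note: tested at 20 µM; growth read once vehicle control cultures reached saturation at 30 °C; 1 = growth at the plate median or of vehicle wells; lower values mean less growth of the strain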
Conditions: growth OD

Measured: normalized growth

CC(C)=CCc1c2c(c(O)c3c(=O)c(O)c(-c4ccccc4)oc13)C=CC(C)(C)O2
active: S. cerevisiae deletion strains, locus YAL021C, strain ccr4, active compounds read low 0.79 | S. cerevisiae deletion strains, locus YAL026C, strain drs2, active compounds read low 0.566 | S. cerevisiae deletion strains, locus YAL030W, strain snc1, active compounds read low 0.886 | S. cerevisiae deletion strains, locus YBL061C, strain skt5, active compounds read low 0.688 | S. cerevisiae deletion strains, locus YBR023C, strain chs3, active compounds read low 0.687 | S. cerevisiae deletion strains, locus YBR229C, strain ROT2, active compounds read low 0.829 | S. cerevisiae deletion strains, locus YBR231C, strain swc5, active compounds read low 0.678 | S. cerevisiae deletion strains, locus YCL011C, strain gbp2, active compounds read low 0.683 | S. cerevisiae deletion strains, locus YCL029C, strain bik1, active compounds read low 0.678 | S. cerevisiae deletion strains, locus YCL061C, strain MRC1, active compounds read low 0.748 | S. cerevisiae deletion strains, locus YCL069W, strain vba3, active compounds read low 0.751 | S. cerevisiae deletion strains, locus YCR088W, strain abp1, active compounds read low 0.835 | S. cerevisiae deletion strains, locus YDL035C, strain GPR1, active compounds read low 0.589 | S. cerevisiae deletion strains, locus YDL074C, strain BRE1, active compounds read low 0.49 | S. cerevisiae deletion strains, locus YDL101C, strain DUN1, active compounds read low 0.628 | S. cerevisiae deletion strains, locus YDL185W, strain tfp1, active compounds read low 0.769 | S. cerevisiae deletion strains, locus YDL192W, strain arf1, active compounds read low 0.732 | S. cerevisiae deletion strains, locus YDR069C, strain doa4, active compounds read low 0.613 | S. cerevisiae deletion strains, locus YDR101C, strain arx1, active compounds read low 0.809 | S. cerevisiae deletion strains, locus YDR162C, strain NBP2, active compounds read low 0.326 | S. cerevisiae deletion strains, locus YDR297W, strain sur2, active compounds read low 0.821 | S. cerevisiae deletion strains, locus YDR318W, strain mcm21, active compounds read low 0.73 | S. cerevisiae deletion strains, locus YDR334W, strain swr1, active compounds read low 0.582 | S. cerevisiae deletion strains, locus YDR335W, strain msn5, active compounds read low 0.793 | S. cerevisiae deletion strains, locus YDR388W, active compounds read low 0.745 | S. cerevisiae deletion strains, locus YDR392W, strain spt3, active compounds read low 0.602 | S. cerevisiae deletion strains, locus YDR502C, strain sam2, active compounds read low 0.794 | S. cerevisiae deletion strains, locus YEL003W, strain gim4, active compounds read low 0.683 | S. cerevisiae deletion strains, locus YEL037C, strain rad23, active compounds read low 0.788 | S. cerevisiae deletion strains, locus YEL061C, strain CIN8 (second series), active compounds read low 0.876 | S. cerevisiae deletion strains, locus YER015W, strain faa2, active compounds read low 0.457 | S. cerevisiae deletion strains, locus YER111C, strain swi4, active compounds read low 0.734 | S. cerevisiae deletion strains, locus YER155C, strain BEM2 (second series), active compounds read low 0.755 | S. cerevisiae deletion strains, locus YER155C, strain BEM2, active compounds read low 0.762 | S. cerevisiae deletion strains, locus YER167W, strain BCK2, active compounds read low 0.683 | S. cerevisiae deletion strains, locus YFR010W, strain ubp6, active compounds read low 0.632 | S. cerevisiae deletion strains, locus YGL086W, strain mad1, active compounds read low 0.701 | S. cerevisiae deletion strains, locus YGL173C, strain kem1, active compounds read low 0.475 | S. cerevisiae deletion strains, locus YGL248W, strain PDE1, active compounds read low 0.586 | S. cerevisiae deletion strains, locus YGL253W, strain hxk2, active compounds read low 0.657 | S. cerevisiae deletion strains, locus YGR078C, strain PAC10, active compounds read low 0.554 | S. cerevisiae deletion strains, locus YGR135W, strain pre9, active compounds read low 0.69 | S. cerevisiae deletion strains, locus YHR027C, strain rpn1, active compounds read low 0.356 | S. cerevisiae deletion strains, locus YHR079C, strain IRE1 (second series), active compounds read low 0.774 | S. cerevisiae deletion strains, locus YHR094C, strain hxt1, active compounds read low 0.828 | S. cerevisiae deletion strains, locus YHR129C, strain ARP1, active compounds read low 0.55 | S. cerevisiae deletion strains, locus YHR142W, strain chs7, active compounds read low 0.653 | S. cerevisiae deletion strains, locus YHR200W, strain rpn10, active compounds read low 0.731 | S. cerevisiae deletion strains, locus YIL066C, strain RNR3, active compounds read low 0.54 | S. cerevisiae deletion strains, locus YIL073C, strain SPO22, active compounds read low 0.32 | S. cerevisiae deletion strains, locus YIL125W, strain kgd1, active compounds read low 0.88 | S. cerevisiae deletion strains, locus YIR030C, strain dcg1, active compounds read low 0.837 | S. cerevisiae deletion strains, locus YJL092W, strain hpr5, active compounds read low 0.834 | S. cerevisiae deletion strains, locus YJL095W, strain BCK1 (second series), active compounds read low 0.628 | S. cerevisiae deletion strains, locus YJL095W, strain BCK1, active compounds read low 0.379 | S. cerevisiae deletion strains, locus YJL115W, strain asf1, active compounds read low 0.829 | S. cerevisiae deletion strains, locus YJL134W, strain LCB3, active compounds read low 0.778 | S. cerevisiae deletion strains, locus YJL154C, strain vps35, active compounds read low 0.817 | S. cerevisiae deletion strains, locus YJL164C, strain tpk1, active compounds read low 0.732 | S. cerevisiae deletion strains, locus YJL166W, strain qcr8, active compounds read low 0.891 | S. cerevisiae deletion strains, locus YJL168C, strain set2, active compounds read low 0.864 | S. cerevisiae deletion strains, locus YJL187C, strain SWE1 (second series), active compounds read low 0.417 | S. cerevisiae deletion strains, locus YJL187C, strain SWE1, active compounds read low 0.639 | S. cerevisiae deletion strains, locus YJR043C, strain POL32, active compounds read low 0.496 | S. cerevisiae deletion strains, locus YKL190W, strain CNB1, active compounds read low 0.585 | S. cerevisiae deletion strains, locus YKR001C, strain vps1, active compounds read low 0.816 | S. cerevisiae deletion strains, locus YKR026C, strain gcn3, active compounds read low 0.899 | S. cerevisiae deletion strains, locus YKR091W, strain srl3, active compounds read low 0.831 | S. cerevisiae deletion strains, locus YLL001W, strain dnm1, active compounds read low 0.74 | S. cerevisiae deletion strains, locus YLR027C, strain aat2, active compounds read low 0.86 | S. cerevisiae deletion strains, locus YLR039C, strain RIC1, active compounds read low 0.379 | S. cerevisiae deletion strains, locus YLR058C, strain SHM2, active compounds read low 0.563 | S. cerevisiae deletion strains, locus YLR221C, strain rsa3, active compounds read low 0.835 | S. cerevisiae deletion strains, locus YLR258W, strain gsy2, active compounds read low 0.892 | S. cerevisiae deletion strains, locus YLR262C, strain YPT6 (second series), active compounds read low 0.542 | S. cerevisiae deletion strains, locus YLR268W, strain sec22, active compounds read low 0.633 | S. cerevisiae deletion strains, locus YLR320W, strain mms22, active compounds read low 0.762 | S. cerevisiae deletion strains, locus YLR342W, strain FKS1, active compounds read low 0.514 | S. cerevisiae deletion strains, locus YLR357W, strain rsc2, active compounds read low 0.61 | S. cerevisiae deletion strains, locus YLR370C, strain arc18, active compounds read low 0.754 | S. cerevisiae deletion strains, locus YLR371W, strain rom2, active compounds read low 0.623 | S. cerevisiae deletion strains, locus YLR384C, strain iki3, active compounds read low 0.723 | S. cerevisiae deletion strains, locus YLR418C, strain cdc73, active compounds read low 0.502 | S. cerevisiae deletion strains, locus YML016C, strain PPZ1, active compounds read low 0.484 | S. cerevisiae deletion strains, locus YML032C, strain rad52, active compounds read low 0.861 | S. cerevisiae deletion strains, locus YML120C, strain ndi1, active compounds read low 0.822 | S. cerevisiae deletion strains, locus YML124C, strain tub3, active compounds read low 0.878 | S. cerevisiae deletion strains, locus YMR058W, strain fet3, active compounds read low 0.143 | S. cerevisiae deletion strains, locus YMR125W, strain sto1, active compounds read low 0.872 | S. cerevisiae deletion strains, locus YMR129W, active compounds read low 0.854 | S. cerevisiae deletion strains, locus YMR205C, strain PFK2, active compounds read low 0.51 | S. cerevisiae deletion strains, locus YMR223W, strain ubp8, active compounds read low 0.711 | S. cerevisiae deletion strains, locus YMR231W, strain pep5, active compounds read low 0.533 | S. cerevisiae deletion strains, locus YMR307W, strain GAS1, active compounds read low 0.53 | S. cerevisiae deletion strains, locus YNL067W, strain RPL9B, active compounds read low 0.697 | S. cerevisiae deletion strains, locus YNL071W, strain lat1, active compounds read low 0.898 | S. cerevisiae deletion strains, locus YNL153C, strain GIM3, active compounds read low 0.619 | S. cerevisiae deletion strains, locus YNL209W, strain ssb2, active compounds read low 0.277 | S. cerevisiae deletion strains, locus YNL233W, strain BNI4, active compounds read low 0.548 | S. cerevisiae deletion strains, locus YNL248C, strain rpa49, active compounds read low 0.842 | S. cerevisiae deletion strains, locus YNL271C, strain bni1, active compounds read low 0.886 | S. cerevisiae deletion strains, locus YNL298W, strain CLA4, active compounds read low 0.88 | S. cerevisiae deletion strains, locus YNL307C, strain MCK1, active compounds read low 0.775 | S. cerevisiae deletion strains, locus YNR052C, strain pop2, active compounds read low 0.824 | S. cerevisiae deletion strains, locus YOL006C, strain TOP1, active compounds read low 0.319 | S. cerevisiae deletion strains, locus YOL147C, strain pex11, active compounds read low 0.873 | S. cerevisiae deletion strains, locus YOR001W, strain rrp6, active compounds read low 0.836 | S. cerevisiae deletion strains, locus YOR061W, strain CKA2, active compounds read low 0.528 | S. cerevisiae deletion strains, locus YOR069W, strain VPS5, active compounds read low 0.606 | S. cerevisiae deletion strains, locus YOR070C, strain gyp1, active compounds read low 0.77 | S. cerevisiae deletion strains, locus YOR080W, strain dia2, active compounds read low 0.818 | S. cerevisiae deletion strains, locus YOR083W, strain WHI5, active compounds read low 0.616 | S. cerevisiae deletion strains, locus YOR106W, strain vam3, active compounds read low 0.832 | S. cerevisiae deletion strains, locus YOR136W, strain idh2, active compounds read low 0.84 | S. cerevisiae deletion strains, locus YOR144C, strain elg1, active compounds read low 0.893 | S. cerevisiae deletion strains, locus YOR184W, strain ser1, active compounds read low 0.661 | S. cerevisiae deletion strains, locus YOR265W, strain rbl2, active compounds read low 0.699 | S. cerevisiae deletion strains, locus YOR270C, strain vph1, active compounds read low 0.394 | S. cerevisiae deletion strains, locus YOR316C, strain cot1, active compounds read low 0.865 | S. cerevisiae deletion strains, locus YPL051W, strain arl3, active compounds read low 0.48 | S. cerevisiae deletion strains, locus YPL078C, strain atp4, active compounds read low 0.879 | S. cerevisiae deletion strains, locus YPL106C, strain sse1, active compounds read low 0.83 | S. cerevisiae deletion strains, locus YPL241C, strain CIN2, active compounds read low 0.788 | S. cerevisiae deletion strains, locus YPR119W, strain clb2, active compounds read low 0.914 | S. cerevisiae deletion strains, locus YPR163C, strain tif3, active compounds read low 0.771 | S. cerevisiae deletion strains, locus YPR167C, strain met16, active compounds read low 0.712 | S. cerevisiae deletion strains, strain wtn01, active compounds read low 0.632 | S. cerevisiae strains, strain wild type, active compounds read low 0.346
inactive: S. cerevisiae deletion strains, locus YBR009C, strain hhf1, active compounds read low 0.917 | S. cerevisiae deletion strains, locus YBR021W, strain FUR4, active compounds read low 0.958 | S. cerevisiae deletion strains, locus YBR171W, strain sec66, active compounds read low 0.939 | S. cerevisiae deletion strains, locus YBR279W, strain paf1, active compounds read low 0.988 | S. cerevisiae deletion strains, locus YCL016C, strain dcc1, active compounds read low 0.962 | S. cerevisiae deletion strains, locus YDL005C, strain med2, active compounds read low 0.981 | S. cerevisiae deletion strains, locus YDL040C, strain nat1, active compounds read low 1.01 | S. cerevisiae deletion strains, locus YDR001C, strain nth1, active compounds read low 0.931 | S. cerevisiae deletion strains, locus YDR137W, strain rgp1, active compounds read low 1.04 | S. cerevisiae deletion strains, locus YDR159W, strain sac3, active compounds read low 0.876 | S. cerevisiae deletion strains, locus YDR195W, strain ref2 0.896 | S. cerevisiae deletion strains, locus YER016W, strain bim1, active compounds read low 0.987 | S. cerevisiae deletion strains, locus YER110C, active compounds read low 0.927 | S. cerevisiae deletion strains, locus YGL078C, strain dbp3, active compounds read low 0.942 | S. cerevisiae deletion strains, locus YGL167C, strain pmr1, active compounds read low 0.996 | S. cerevisiae deletion strains, locus YGL227W, strain vid30, active compounds read low 0.973 | S. cerevisiae deletion strains, locus YGL240W, strain doc1, active compounds read low 0.977 | S. cerevisiae deletion strains, locus YGR252W, strain gcn5, active compounds read low 0.774 | S. cerevisiae deletion strains, locus YHR013C, strain ard1, active compounds read low 0.998 | S. cerevisiae deletion strains, locus YJL129C, strain trk1, active compounds read low 0.894 | S. cerevisiae deletion strains, locus YKL009W, strain mrt4, active compounds read low 1.02 | S. cerevisiae deletion strains, locus YKL068W, active compounds read low 0.977 | S. cerevisiae deletion strains, locus YKL085W, strain MDH1 (second series), active compounds read low 0.984 | S. cerevisiae deletion strains, locus YKL085W, strain MDH1, active compounds read low 0.984 | S. cerevisiae deletion strains, locus YKL160W, strain elf1, active compounds read low 0.99 | S. cerevisiae deletion strains, locus YLL026W, active compounds read low 0.94 | S. cerevisiae deletion strains, locus YLL041C, strain sdh2, active compounds read low 0.979 | S. cerevisiae deletion strains, locus YLR102C, strain apc9, active compounds read low 0.93 | S. cerevisiae deletion strains, locus YMR078C, strain ctf18, active compounds read low 0.92 | S. cerevisiae deletion strains, locus YNL250W, strain rad50, active compounds read low 0.951 | S. cerevisiae deletion strains, locus YNL322C, strain KRE1 (second series), active compounds read low 0.943 | S. cerevisiae deletion strains, locus YNR049C, strain mso1, active compounds read low 0.958 | S. cerevisiae deletion strains, locus YOL012C, strain htz1 0.278 | S. cerevisiae deletion strains, locus YOR290C, strain snf2, active compounds read low 0.887 | S. cerevisiae deletion strains, locus YPL240C, strain hsp82, active compounds read low 0.956 | S. cerevisiae deletion strains, locus YPR141C, strain kar3, active compounds read low 0.962
